Among the data in PubChem BioAssay are growth inhibition, inhibition and outcome values, retold here.

Experiment [1] in a line: antimalarial activity against Dd2 strain (AID 2302;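 active means growth inhibition above 50% at the single 2 µM test dose, taken to imply half-maximal potency below 2 µM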;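 further: 0% = DMSO untreated growth and 100% = chloroquine plus artemisinin killed control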). The conditions noted are these: P. falciparum Dd2 in RBCs, LDH growth readout, 72 h; at 2 µM; hits give high values.
The nature of experiment [2]: HepG2 cytotoxicity, primary screen, cytotoxicity control for P. falciparum antimalarial project, cell-based, ATP luminescence (AID 2303;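 active means inhibition above 50%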;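 further: 0% = DMSO wells and 100% = digitonin-killed cells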). The conditions noted are these: HepG2 viability, 24-48 h, at 10 µM, hits give high values.
For experiment [3], the target named is L-lactate dehydrogenase (Plasmodium falciparum (isolate CDC / Honduras)) (UniProt Q27743). Nature of the experiment: PfLDH activity inhibition – cell lysate, 3D7 strain, counter-screen for P. falciparum growth inhibition project (AID 2304).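 Further: 0% = vehicle and 100% = reference inhibitor.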 The settings on record: P. falciparum 3D7 crude extract, LDH APAD/NBT absorbance; at 2 µM; hits give high values. In general terms: The purpose of a counterscreen is to sort out artefacts and off-target activity.

Experiment [4] is described as follows: inhibition of 3D7 malaria parasite growth – strain 3D7 (AID 2306).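 Further: 0% = DMSO wells and 100% = chloroquine plus artemisinin control wells.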 The conditions noted are these: P. falciparum 3D7 erythrocytic growth, LDH absorbance, 72 h; at 2 µM; hits give high values.
Experiment [5] deals with Calcium-dependent protein kinase 1 (Plasmodium falciparum (isolate 3D7)) (UniProt P62344). Nature of the experiment: PfCDPK1 kinase inhibitors, biochemical, TCAMS library (AID 1159585; cut-off not given, nearly all actives have IC50 up to about 0.98 µM;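 further: inhibitors leave more ATP so luminescence rises with inhibition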). The conditions noted are these: recombinant PfCDPK1, Kinase-Glo ATP depletion luminescence.
For experiment [6], the target named is Plasmodium falciparum protein kinase 6 (PK6, PF3D7_1337100) (UniProt Q8IDW1). Description: PfPK6 kinase inhibitors, biochemical, TCAMS library (AID 1159586). The settings on record: recombinant PfPK6, Kinase-Glo ATP depletion luminescence. (In Kinase-Glo more light means more ATP remaining.)
Experiment [7] deals with Protein kinase 7 (PK7), Plasmodium falciparum 3D7 (PF3D7_0213400) (UniProt Q7YTF7). Description: inhibition of Plasmodium PK7 catalytic activity – biochemical, TCAMS antimalarial set, Kinase-Glo luminescence (AID 1159587). The conditions noted are these: recombinant PfPK7, Kinase-Glo ATP depletion luminescence.
The target of experiment [8] is Calcium-dependent protein kinase 4 (Plasmodium falciparum (isolate 3D7)) (UniProt Q8IBS5). Description: PfCDPK4 kinase inhibitors, biochemical, TCAMS library (AID 1159588; cut-off not given, nearly all actives have IC50 up to about 0.91 µM). The conditions noted are these: recombinant PfCDPK4, Kinase-Glo ATP depletion luminescence.

A number with no mark means an inactive call. For some of these results: Results with a measured potency or affinity are listed apart. Activity calls are given as the source filed them. Unless noted, how the calls were made is not given here.

Sequence of Calcium-dependent protein kinase 4 (Plasmodium falciparum (isolate 3D7)) (Q8IBS5 whole entry, looked up): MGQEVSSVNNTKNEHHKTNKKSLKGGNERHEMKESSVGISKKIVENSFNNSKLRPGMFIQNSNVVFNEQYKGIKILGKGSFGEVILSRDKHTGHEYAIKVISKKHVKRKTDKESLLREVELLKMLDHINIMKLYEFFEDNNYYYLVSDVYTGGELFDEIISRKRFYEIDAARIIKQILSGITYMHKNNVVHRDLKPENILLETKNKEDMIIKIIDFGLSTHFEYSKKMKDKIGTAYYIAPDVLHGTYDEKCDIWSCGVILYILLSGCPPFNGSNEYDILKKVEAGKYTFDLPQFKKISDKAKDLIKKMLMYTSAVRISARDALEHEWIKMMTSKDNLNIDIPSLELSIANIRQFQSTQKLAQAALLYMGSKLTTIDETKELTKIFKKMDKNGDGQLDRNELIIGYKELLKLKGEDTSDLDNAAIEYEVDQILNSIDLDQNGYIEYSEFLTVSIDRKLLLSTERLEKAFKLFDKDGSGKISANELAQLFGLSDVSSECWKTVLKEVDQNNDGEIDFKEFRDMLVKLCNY
Sequence of L-lactate dehydrogenase (Plasmodium falciparum (isolate CDC / Honduras)) (Q27743 whole entry, looked up): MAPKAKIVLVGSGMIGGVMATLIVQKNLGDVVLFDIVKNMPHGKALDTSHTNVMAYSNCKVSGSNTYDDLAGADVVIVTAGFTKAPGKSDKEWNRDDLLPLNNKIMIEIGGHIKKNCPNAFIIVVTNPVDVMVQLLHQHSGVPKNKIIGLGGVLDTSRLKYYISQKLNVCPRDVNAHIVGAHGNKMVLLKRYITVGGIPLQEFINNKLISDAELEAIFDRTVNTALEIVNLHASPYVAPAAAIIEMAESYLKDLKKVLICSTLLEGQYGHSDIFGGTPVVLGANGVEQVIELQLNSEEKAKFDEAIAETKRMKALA
Sequence of Plasmodium falciparum protein kinase 6 (PK6, PF3D7_1337100) (Q8IDW1 1-305): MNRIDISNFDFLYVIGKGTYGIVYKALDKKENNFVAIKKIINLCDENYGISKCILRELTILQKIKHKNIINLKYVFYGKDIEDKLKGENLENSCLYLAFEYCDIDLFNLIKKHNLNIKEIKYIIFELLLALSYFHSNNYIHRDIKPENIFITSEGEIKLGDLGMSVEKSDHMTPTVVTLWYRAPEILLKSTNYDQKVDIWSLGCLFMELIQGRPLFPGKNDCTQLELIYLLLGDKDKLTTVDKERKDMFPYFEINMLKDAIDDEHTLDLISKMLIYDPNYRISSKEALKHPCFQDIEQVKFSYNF
Sequence of Protein kinase 7 (PK7), Plasmodium falciparum 3D7 (PF3D7_0213400) (Q7YTF7 1-343): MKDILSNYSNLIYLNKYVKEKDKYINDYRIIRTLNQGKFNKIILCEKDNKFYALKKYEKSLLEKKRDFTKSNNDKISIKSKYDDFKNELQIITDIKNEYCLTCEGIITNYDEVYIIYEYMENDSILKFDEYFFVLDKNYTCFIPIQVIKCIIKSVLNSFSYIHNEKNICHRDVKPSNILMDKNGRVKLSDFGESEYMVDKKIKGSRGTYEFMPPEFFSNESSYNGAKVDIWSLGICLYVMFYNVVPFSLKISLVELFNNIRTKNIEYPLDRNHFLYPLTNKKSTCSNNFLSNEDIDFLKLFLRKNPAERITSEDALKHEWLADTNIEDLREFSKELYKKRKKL
Sequence of Calcium-dependent protein kinase 1 (Plasmodium falciparum (isolate 3D7)) (P62344 whole entry, looked up): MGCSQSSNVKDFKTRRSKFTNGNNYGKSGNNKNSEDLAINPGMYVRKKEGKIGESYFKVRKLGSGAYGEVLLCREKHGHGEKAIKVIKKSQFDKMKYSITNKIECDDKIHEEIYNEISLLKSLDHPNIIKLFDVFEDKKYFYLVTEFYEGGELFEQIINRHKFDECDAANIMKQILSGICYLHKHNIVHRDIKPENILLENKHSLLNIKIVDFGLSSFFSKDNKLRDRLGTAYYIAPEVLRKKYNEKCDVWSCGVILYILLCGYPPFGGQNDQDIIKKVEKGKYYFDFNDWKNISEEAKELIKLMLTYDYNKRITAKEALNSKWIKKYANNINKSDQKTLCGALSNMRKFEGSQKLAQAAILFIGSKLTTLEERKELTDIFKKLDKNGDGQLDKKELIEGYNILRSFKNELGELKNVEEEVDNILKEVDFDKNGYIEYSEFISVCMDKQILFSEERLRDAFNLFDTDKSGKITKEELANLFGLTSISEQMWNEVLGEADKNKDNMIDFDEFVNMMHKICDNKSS

`O=C(Cc1ccccc1)NC1CCN(c2ccnc3cc(Cl)ccc23)C1` (stereo not given): the results for the growth inhibition in experiment [1] and in experiment [4] were 78% (active) and 101% (active), respectively. The figures for the inhibition in experiment [2] and in experiment [3] were 6% and -6%, respectively. Besides, the outcome in experiment [5], in experiment [6], in experiment [7] and in experiment [8] was inactive.
As to `COc1cc2ccccc2cc1CCNCCCCNCCc1cc2ccccc2cc1OC`, the growth inhibition is 38% in experiment [1] and 99% (active) in experiment [4]. Besides, the inhibition – broadly, the drop in the measured response relative to a control, in per cent – in experiment [2] was 100% (active); in experiment [3], 2%. Further, the outcome in experiment [5], in experiment [6], in experiment [7] and in experiment [8] was inactive.
As for `CC1CCCN1Cc1ccc(-c2ccc3c(=O)cc(CCc4cccc(F)c4F)n(CC(=O)N(C)Cc4ccc(-c5ccc(C(F)(F)F)cc5)cc4)c3n2)cc1` (stereo not given), the growth inhibition is 91% (active) in experiment [1] and 102% (active) in experiment [4]. Further, the inhibition was 0% in experiment [2] and 3% in experiment [3]. In addition, the outcome in experiment [5], in experiment [6], in experiment [7] and in experiment [8] was inactive.
On to `FC(F)(F)c1ccc2nc(-c3ccc(-c4cccc(CNCc5cnn(-c6ccccc6)n5)c4)s3)[nH]c2c1`, for which the results for the growth inhibition in experiment [1] and in experiment [4] were 91% (active) and 101% (active), respectively. Moreover, the results for the inhibition in experiment [2] and in experiment [3] were 38% and -2%, respectively. Besides, the outcome in experiment [5], in experiment [6], in experiment [7] and in experiment [8] was inactive.
For the compound `NC1=NC2(CCCCC2)N(OCCCCCCC2CCCCC2)C(N)=N1`, the results for the growth inhibition in experiment [1] and in experiment [4] were 49% and 97% (active), respectively. In addition, the inhibition in experiment [2] is 77% (active); in experiment [3], -4%. Further, the result in experiment [5], in experiment [6], in experiment [7] and in experiment [8] was inactive.
For the compound `N#Cc1ccc(NC(=NC2CCN(Cc3ccccc3)CC2)Nc2ccccc2Cl)c(O)c1`, the growth inhibition in experiment [1] was 97% (active); in experiment [4], 101% (active). For the same compound, the results for the inhibition in experiment [2] and in experiment [3] were 31% and 0%, respectively. In addition, the outcome in experiment [5], in experiment [6], in experiment [7] and in experiment [8] was inactive.
Regarding `CC(C)(C)c1ccc(NC(=O)c2cccc(CN3CCCN(Cc4cccc(Cl)c4)CC3)c2)cc1`, the values for the growth inhibition in experiment [1] and in experiment [4] were 30% and 85% (active), respectively. Further, the inhibition in experiment [2] is 61% (active); in experiment [3], 3%. Further, the outcome in experiment [5], in experiment [6], in experiment [7] and in experiment [8] was inactive.
Regarding `CCn1cnc2c(N3CCCCS3(=O)=O)cc(C(=O)N[C@@H](Cc3ccccc3)[C@H](O)CNC3CCOCC3)cc21`, the results for the growth inhibition in experiment [1] and in experiment [4] were 87% (active) and 99% (active), respectively. Also, the inhibition in experiment [2] is 7%; in experiment [3] it was 6%. Besides, the result in experiment [5], in experiment [6], in experiment [7] and in experiment [8] was inactive.
Regarding `CCCCn1c(C(C)Oc2ccc(Cl)cc2Cl)nc2cc(S(N)(=O)=O)ccc21` (stereo not given), the growth inhibition in experiment [1] is 45%; in experiment [4], 94% (active). In addition, the inhibition in experiment [2] was 24%; in experiment [3] it was -2%. The outcome in experiment [5], in experiment [6], in experiment [7] and in experiment [8] was inactive.
As to `Cc1oc(-c2cccc(Oc3ccccc3)c2)nc1CN(Cc1cnn(C)c1)C(C)C`, the results for the growth inhibition in experiment [1] and in experiment [4] were 61% (active) and 89% (active), respectively. For the same compound, the inhibition in experiment [2] was 22%; in experiment [3], 2%. Further, the outcome in experiment [5], in experiment [6], in experiment [7] and in experiment [8] was inactive.
Take `COc1ccc(C2C(C(=O)Nc3cc(OC)c(OC)c(OC)c3)c3cc(OC)c(OC)cc3C(=O)N2C)cc1` (stereo not given): the growth inhibition is 100% (active) in experiment [1] and 98% (active) in experiment [4]. Also, the inhibition is 9% in experiment [2] and 2% in experiment [3]. For the same compound, the result in experiment [5], in experiment [6], in experiment [7] and in experiment [8] was inactive.
`CC(=O)Nc1cccc(-c2cnc(N)c3cc(-c4ccc5c(c4)OCO5)ccc23)c1`: the growth inhibition in experiment [1] was 93% (active); in experiment [4], 99% (active). Also, the inhibition in experiment [2] is 100% (active); in experiment [3], -4%. Also, the result in experiment [5], in experiment [6], in experiment [7] and in experiment [8] was inactive.
Turning to `CCOCCCn1c(=N)c(C(=O)NC(C)c2ccccc2)cc2c(=O)n3cccc(C)c3nc21` (stereo not given), the growth inhibition in experiment [1] was 31%; in experiment [4] it was 95% (active). Moreover, the inhibition in experiment [2] was 24%; in experiment [3], -4%. Besides, the outcome in experiment [5], in experiment [6], in experiment [7] and in experiment [8] was inactive.
With `O=C(Nc1cccc(F)c1)N(Cc1ccc(-c2cccc(CN3CCNCC3)c2)cc1)C1CCN(Cc2ccccc2)CC1`, the growth inhibition in experiment [1] was 54% (active); in experiment [4] it was 97% (active). Besides, the inhibition was 13% in experiment [2] and -1% in experiment [3]. Also, the outcome in experiment [5], in experiment [6], in experiment [7] and in experiment [8] was inactive.
Turning to `O=C(Nc1ccccc1Br)c1cn(-c2ccccc2)nc1-c1cccc([N+](=O)[O-])c1`, the values for the growth inhibition in experiment [1] and in experiment [4] were 36% and 92% (active), respectively. Moreover, the values for the inhibition in experiment [2] and in experiment [3] were 7% and -5%, respectively. Also, the result in experiment [5], in experiment [6], in experiment [7] and in experiment [8] was inactive.
With `CCOC(=O)c1[nH]c(-c2ccc(Cl)cc2)nc1NC(=S)NCCCN1CCOCC1`, the growth inhibition in experiment [1] is 33%; in experiment [4], 92% (active). The inhibition in experiment [2] is 22%; in experiment [3] it was -4%. The result in experiment [5], in experiment [6], in experiment [7] and in experiment [8] was inactive.
With `CCNc1cc(C(=O)N[C@@H](Cc2ccoc2)[C@H](O)CNC(C)CCCC(C)C)cc(N2CCCCS2(=O)=O)c1` (stereo not given in full), the growth inhibition was 68% (active) in experiment [1] and 99% (active) in experiment [4]. Moreover, the inhibition in experiment [2] is -2%; in experiment [3], 0%. Besides, the result in experiment [5], in experiment [6], in experiment [7] and in experiment [8] was inactive.
On to `COc1cccc(OC)c1-c1ccccc1NC(=O)N1CCCc2cc(C)ccc21`, for which the growth inhibition in experiment [1] is 84% (active); in experiment [4], 82% (active). Also, the inhibition in experiment [2] is 51% (active); in experiment [3], 5%. Further, the outcome in experiment [5], in experiment [6], in experiment [7] and in experiment [8] was inactive.
For the compound `Cc1cc(C2CCN(CCCCNC(=O)c3ccc(NC(=O)c4ccc(Cl)cc4)cc3)CC2)c(C)cc1OCc1nccn1C`, the growth inhibition in experiment [1] was 98% (active); in experiment [4], 100% (active). Further, the inhibition in experiment [2] was 18%; in experiment [3], -2%. Besides, the result in experiment [5], in experiment [6], in experiment [7] and in experiment [8] was inactive.
For `CCCCCCNC[C@@H](O)[C@H](Cc1ccccc1)NC(=O)c1cc(NCC)cc(N2CCCCS2(=O)=O)c1`, the growth inhibition in experiment [1] was 98% (active); in experiment [4], 100% (active). Moreover, the inhibition in experiment [2] was 5%; in experiment [3], -5%. Further, the outcome in experiment [5], in experiment [6], in experiment [7] and in experiment [8] was inactive.
